Experimental data as given in PubChem BioAssay (NCI).
This is part of a sample that, as a whole, favours compounds with a hit. Of some 79,000 tested, about 15% had one in any assay. A number with no mark means an inactive call. Activity calls are given as the source filed them. Cut-off read from the data, not from the text of the source: active = growth inhibition above about 70%; inactive = the rest.

What was measured:
[1] = NCI Yeast Anticancer Drug Screen. Data for the rad50 strain (AID 155);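 note: 0% = growth of vehicle-only cultures of the same strain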; details: S. cerevisiae rad50 strain growth inhibition, hits give high values
Outline: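 Cells are treated with compound, grown, and their growth is then scored against vehicle-only cultures of the same repair-deficient yeast strain.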

[2] = NCI Yeast Anticancer Drug Screen. Data for the mec2-1 strain (AID 157); details: S. cerevisiae mec2-1 strain, hits give high values
Outline: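 Cells of the genetically defined mec2-1 yeast strain are incubated with test compound. Inhibition of growth is calculated against vehicle-treated controls.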

[3] = NCI Yeast Anticancer Drug Screen. Data for the sgs1 mgt1 strain (AID 161);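 note: 0% = growth of cultures given vehicle only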; details: S. cerevisiae sgs1 mgt1 strain, hits give high values
Outline: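 Read-out: growth inhibition vs vehicle controls. Cells: mutant yeast strain deficient in DNA damage repair.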

[4] = NCI Yeast Anticancer Drug Screen. Data for the cln2 rad14 strain (AID 165);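 note: 0% = growth equal to vehicle treated cultures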; details: S. cerevisiae cln2 rad14 strain, hits give high values
Outline: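 The screen exposed genetically defined yeast (cln2 rad14) to test compounds and scored growth inhibition relative to vehicle-treated controls.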

[5] = NCI Yeast Anticancer Drug Screen. Data for the bub3 strain (AID 167); details: S. cerevisiae bub3 mutant strain, hits give high values
Outline: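 Part of a panel of yeast mutants defective in DNA damage repair or cell cycle regulation. Each strain is grown with compound, and inhibition is calculated relative to solvent-treated cultures.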

[6] = NCI Yeast Anticancer Drug Screen. Data for the mlh1 rad18 strain (AID 175); details: S. cerevisiae mlh1 rad18 strain growth inhibition, hits give high values
Outline: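 Compound-treated yeast growth, normalised to vehicle controls. Strain bears defined DNA repair mutations.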

[7] = at 5.0 µM (retest, dose inferred, filed as 0.5)
[8] = at 50.0 µM (retest, dose inferred, filed as 5.0)

SMILES | growth inhibition [1, 7] | growth inhibition [1, 8] | growth inhibition ([1]; at 50.0 µM) | growth inhibition [2, 7] | growth inhibition [2, 8] | growth inhibition ([2]; at 50.0 µM) | growth inhibition [3, 7] | growth inhibition [3, 8] | growth inhibition ([3]; at 50.0 µM) | growth inhibition [4, 7] | growth inhibition [4, 8] | growth inhibition ([4]; at 50.0 µM) | growth inhibition [5, 7] | growth inhibition [5, 8] | growth inhibition ([5]; at 50.0 µM) | growth inhibition [6, 7] | growth inhibition [6, 8] | growth inhibition ([6]; at 50.0 µM)
N=c1n(CC(=O)NC23CC4CC(CC(C4)C2)C3)c2ccccc2n1Cc1ccc(Cl)cc1 | 33% | 33% | 92.5% (active) | 13% | 13% | 93.3% (active) | 14% | 14% | 93.4% (active) | -2% | -2% | 92.4% (active) | -2% | -2% | 91.4% (active) | 13% | 13% | 90.3% (active)
Cc1cc(O)n(Cc2ccccc2)c(=O)c1 | -151% | 34% | 48.5% | -51% | -36% | 9.75% | -67% | 33% | 34.6% | -60% | -45% | -4.75% | -70% | 4% | 47.9% | -123% | 7% | 67.1%
C=C(C)C1(C(=O)OCC(Cl)(Cl)Cl)NC(=O)C(NC(=O)COc2ccccc2)=CO1 (configuration not stated) | 26% | 66% | 94.8% (active) | 4% | 68% | 86.8% (active) | 8% | 56% | 94.5% (active) | 6% | 31% | 61.1% | 3% | 44% | 85% (active) | 3% | 51% | 93% (active)
C(/Cc1ccc2c(c1)OCO2)=N\NC1=NCCCCN1 | -3% | -18% | 15.7% | -3% | -5% | -7.25% | -2% | -15% | -16.2% | 0% | -17% | 28.8% | -1% | -20% | 3.2% | 0% | -18% | -6.5%
CO/C(=N\N=C(/c1ccccc1)C(F)(F)F)c1ccncc1 | 44% | 75% (active) | 45% | 0% | 58% | 62.6% | 15% | 76% (active) | 71.8% (active) | 25% | 52% | 44.5% | 2% | 79% (active) | 75.2% (active) | 0% | 66% | 65%
CCCCCCSC(=Cc1cccc[n+]1C)SCCCCCC | 98% (active) | 96% (active) | 99.5% (active) | 100% (active) | 98% (active) | 99.7% (active) | 100% (active) | 98% (active) | 99.7% (active) | 99% (active) | 95% (active) | 99.3% (active) | 98% (active) | 94% (active) | 99.5% (active) | 100% (active) | 97% (active) | 99.4% (active)
CCC12C=CCN3CCC4(c5cc(C(c6ccccn6)c6cc7ccccc7n6C)c(OC)cc5N(C)C4C(O)(C(=O)OC)C1OC(C)=O)C32 (configuration not stated) | 4% | 0% | 68.3% | 46% | 0% | 81.5% (active) | -1% | 2% | 49.6% | -2% | -5% | 83.3% (active) | -2% | -3% | 65% | 3% | 11% | 94.7% (active)
COc1cc(CNc2nc3ccccc3nc2-c2cccs2)cc(OC)c1OC | 5% | 12% | 10% | -13% | -22% | 0.65% | -1% | 20% | 19.6% | -12% | 9% | 60% | -12% | -8% | 30% | -17% | 17% | 55.3%
CN(C)CC(O)c1cc(-c2ccc(Cl)cc2)nc2c(Cl)cc(Cl)cc12 (configuration not stated) | 11% | 99% (active) | 99.2% (active) | 12% | 99% (active) | 99.4% (active) | 41% | 99% (active) | 99.5% (active) | 9% | 97% (active) | 99.3% (active) | 8% | 99% (active) | 99.5% (active) | 46% | 99% (active) | 99.4% (active)
